PubChem BioAssay AID504803 (The Scripps Research Institute Molecular Screening Center, 2011)
Hit rate of the full screen: of about 340,000 compounds, about 1,700 (0.5%) were called active. Cut-off read from the data, not from the text of the source: active = inhibition above about 36%; inactive = the rest. This excerpt belongs to a sample that is enriched for actives.

Each molecule was assayed against Serine protease HTRA1 (Homo sapiens) (UniProt Q92743) (assay: inhibition of human HTRA1 peptidase – biochemical, fluorescence polarization, HTS, primary screen (AID 504803;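 note: 0% = enzyme with DMSO and 100% = wells lacking enzyme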)). Details: recombinant HTRA1, FP-rhodamine activity-based probe, at 5.96 µM, active compounds read high.
Serine protease HTRA1 (Homo sapiens), sequence (Q92743 whole entry, looked up): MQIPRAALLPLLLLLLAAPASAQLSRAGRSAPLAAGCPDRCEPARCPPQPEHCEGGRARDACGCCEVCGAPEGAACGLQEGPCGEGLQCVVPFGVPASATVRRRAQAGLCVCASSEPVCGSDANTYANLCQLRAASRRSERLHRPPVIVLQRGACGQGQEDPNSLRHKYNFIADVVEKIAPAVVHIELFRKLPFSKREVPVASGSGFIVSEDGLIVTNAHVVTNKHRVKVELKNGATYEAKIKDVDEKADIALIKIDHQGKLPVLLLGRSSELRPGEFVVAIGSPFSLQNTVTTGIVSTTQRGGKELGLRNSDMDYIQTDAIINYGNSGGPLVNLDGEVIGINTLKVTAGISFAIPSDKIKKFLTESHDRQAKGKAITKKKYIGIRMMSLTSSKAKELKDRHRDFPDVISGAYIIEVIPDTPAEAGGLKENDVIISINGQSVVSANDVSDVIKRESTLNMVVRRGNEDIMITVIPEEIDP

inhibition, inactive:
Cc1ccc(CN2CCN(c3ncccn3)CC2)c(C)c1 -5.09%
Cc1cc(/C=N/NC(=O)CC2(C)OCCO2)c(C)n1-c1ccc(Cl)c(Cl)c1 2.74%
C=CCOc1ccccc1CNn1c(C)n[nH]c1=S 3.58%
CC1=C(C(=O)N2CCOCC2)CC(CC(=O)NCc2cccc3ccccc23)C(=O)N1CCC1=CCCCC1 (centres undefined) -3.43%
Cc1ccc(-c2ccc(CN3C(C(C)C)C(=O)N(Cc4cn(CCC5OCCO5)nn4)CCS3(=O)=O)cc2)cc1 (centres undefined) -29.6%
CCCn1c(N)c(C(=O)CSc2nnc(Cc3cccs3)n2C2CC2)c(=O)[nH]c1=O 3%
Cc1cc2c3ccccc3[nH]c(=O)n2n1 -0.09%
c1ccc(Cn2nnc3c(NCC4CC4)ncnc32)cc1 -4.95%
Cn1nc(N)c2ncc(C(Cl)(Cl)Cl)nc21 -0.52%
COc1ccc(-c2csc(Nc3cccc(C)n3)n2)cc1OC 13.4%
Fc1ccccc1N=C1Nc2cccc3cccc1c23 -6.03%
CC1CCCN(CC(O)COCc2ccccc2)C1 (centres undefined) 1.82%
CCCc1c(C)nc2scc(-c3ccc(Cl)cc3)n2c1=O 0.07%
CC(C)(C)c1nnc(NC(=O)C2c3ccccc3Oc3ccccc32)s1 -41.3%
CC(C)C1CCN(C(=O)C2CCC(=O)N(C3CCCCCC3)C2)CC1 (centres undefined) 4.4%
CC(C)N=C1CCCC1C(=S)SSC(=S)C1CCCC1=NC(C)C (centres undefined) 13.4%
COc1ccc(C(=O)c2oc3ccc(Br)cc3c2NC(C)=O)cc1 -1.73%
CCOc1c2ccc(C(=O)NCc3ccc(OC(F)(F)F)cc3)cc2nn1C -3.97%
CC(=O)c1ccc(N2CCN(C(=O)CCc3ccccc3)CC2)cc1 2.82%
CC(C)=C1SC(N2CCN(c3cccc(C)c3)CC2)=NC1=O -3.36%
Cc1cc(C(=O)OCC(=O)N2c3ccccc3NC(=O)C2(C)C)c(C)n1-c1ccccc1 -25.2%
O=C1CSC(=S)N1/N=C/c1ccc(O)c([N+](=O)[O-])c1 13.7%
O=NN(CCCl)C(=O)NCCc1cccc[n+]1[O-] 1.62%
COc1ccc(N2CCN(C3CC(=O)N(c4ccc5c(c4)OCCO5)C3=O)CC2)cc1 (centres undefined) 4.17%
CC(=O)n1c(C=Nc2ccccc2)c(O)c2ccccc21 -1.27%
Nc1nonc1-n1nnc(C(=O)N/N=C/c2c[nH]c3ccccc23)c1-c1ccccc1 -3.11%
CC1CCN(C(=O)CSc2nnc(-c3ccco3)n2N)CC1 2.17%
Cc1ccn2c(-c3csc(Nc4ccc(C(=O)O)cc4)n3)c(C)nc2c1 -2.27%
COCOCCn1cc(CN2CCS(=O)(=O)N(Cc3ccc(-c4cccc(N(C)C)c4)cc3)C(CC(C)C)C2=O)nn1 (centres undefined) 1.08%
C[C@H](CO)N1C[C@H](C)[C@H](CN(C)C(=O)Nc2ccc3c(c2)OCO3)Oc2ncc(Br)cc2C1=O -0.29%
Cc1noc(C)c1NC(=O)N(C)C[C@@H]1Oc2cc(Br)ccc2S(=O)(=O)N([C@@H](C)CO)C[C@H]1C 0.21%
O=C(c1ccccc1)N1CCN(c2cc(-c3ccccc3)nc3cc(-c4cccc(Cl)c4)nn23)CC1 -11.5%
O=C(CSC1=Nc2ccccc2C2=NC(c3ccccc3)C(=O)N12)NCC1CCCO1 (centres undefined) 5.98%
CCOC(=O)C(=Cc1ccccc1)C(=O)c1ccccc1 -10%
Cc1ccc(/C=N/NC(=S)NC2CCCCC2)o1 5.44%
COCOCCn1cc(CN2CCS(=O)(=O)N(Cc3ccc(-c4ccc(OC)cc4)cc3)C(CC(C)C)C2=O)nn1 (centres undefined) -16.7%
O=C(CN1CCN(Cc2ccccc2)CC1)NC(c1ccccc1)c1ccccc1 -2.99%
Cc1ccc(NC(=O)c2ccco2)cc1 1.31%
C=C(C)CNC(=S)N/N=C/c1ccccc1OCC(=O)O 4.14%
CC1(C)CC(=O)C=C(c2ccccc2CO)C1=O -3.27%
Cc1cc2cc3n(c2nn1)N=C(Cl)CC3 3.25%
N#Cc1ccsc1NC(=O)CN1CCN(S(=O)(=O)c2cc(Cl)ccc2Cl)CC1 -36.8%
O=C(C[C@H]1C[C@H]2c3cc(NS(=O)(=O)c4ccc(F)cc4)ccc3O[C@H]2[C@H](CO)O1)NCc1cc(F)ccc1F -9.74%
O=C1OCCC1=COCCCCOC=C1CCOC1=O -3.04%
CSc1ncnc2c1ncn2CCCNCc1cccs1 3.07%
CC(C)[C@H](NC(=O)c1ccccc1F)C(=O)Nc1cccc(S(=O)(=O)N2CCOCC2)c1 0.83%
CN(Cc1c(F)cccc1Cl)C(=O)COC(=O)Cn1cnc2ccccc2c1=O 2.48%
O=C1CC(NNc2ccccc2)C(=O)N1c1cccc(Cl)c1 (centres undefined) -8.57%
Cc1ccc(Nc2nc(Cl)c(C=O)s2)cc1 -8.62%
COc1ccc(NS(=O)(=O)c2cc(NC(=O)COc3ccccc3F)ccc2OC)cc1 -13.3%
c1ccc(CNCc2ccc(CNCc3ccccc3)cc2)cc1 2.32%
COc1ccc(NCCc2ccccn2)cc1 3.17%
Cc1ccc(S(=O)(=O)NCCC(=O)OCC(=O)N(C)c2ccccc2)cc1 5.9%
COc1cc(OC)c(C(=O)Nc2ccc(N(C)C)cc2)cc1OC 5.76%
C#CCN(C[C@@H]1[C@@H](OC(=O)NC2CC2)[C@@H](OC(=O)NC2CC2)Cn2c(=O)ccc(=O)n21)S(=O)(=O)c1ccc(C)cc1 -1.46%
C[C@@H]1CN([C@@H](C)CO)C(=O)CCCn2nncc2CO[C@H]1CN(C)C(=O)Nc1ccc(C(F)(F)F)cc1 -1.93%
CCCCN1CC(C)(C)[C@H](CC(=O)Nc2ccc(Br)cc2)C1=O -7.94%
C[C@@H]1CN([C@H](C)CO)S(=O)(=O)c2ccc(C#C[C@@H](C)O)cc2O[C@@H]1CN(C)Cc1ccc(-c2ccccc2)cc1 -54%
Clc1ccc(CSc2nnc3c(n2)[nH]c2ccccc23)cc1 -20.7%
CNC(=S)NNC(=O)c1cccn(Cc2ccccc2)c1=O 3.18%
CCN1CCCC1CNC(=O)c1ccc2c(c1)NC(=O)/C(=C\c1ccccc1F)S2 (centres undefined) -43.1%
COc1ccc(CNC(=O)/C(C#N)=C/c2cccc(OC)c2OC)cc1 -5.58%
Cc1ccc(/C=N/NC(=O)Cn2nc(C)c(Br)c2C)o1 -6.04%
Cc1cc(=O)oc2cc(OCC(=O)N3CCN(c4ccc(F)cc4)CC3)c(Cl)cc12 4.27%
COc1ccc(OC)c(-c2csc(NC(=O)C3=NNC(=O)CC3)n2)c1 -2.91%
CCN(CC)c1ccc(/C=N/NC(=O)c2cnccn2)c(O)c1 11.4%
Cc1ccc(-c2ccc(CN3C(C)C(=O)N(Cc4cn(CCC5OCCCO5)nn4)CCS3(=O)=O)cc2)cc1 (centres undefined) -6.77%
S=C(NCc1ccco1)NCc1ccccc1Cl -12.8%
CCCc1cc(-c2n[nH]c(=S)n2Cc2ccccc2)cs1 -3.06%

inhibition, active:
Oc1ccc(N=Cc2sc3ccccc3c2Cl)cc1 65.8%
Cc1cc(-c2csc(N)n2)c(C)n1-c1ccccc1 52.5%
Clc1ccccc1CSc1nnc(-c2ccco2)c(-c2ccco2)n1 49.6%
CNC(=S)NNC(=O)c1oc2nc(-c3ccccc3)cc(-c3ccco3)c2c1N 51.7%
Cc1cc(C(=O)N/N=C/c2ccc(O)c([N+](=O)[O-])c2)c(C)n1-c1ccc(F)cc1 45.1%
c1ccc(CSc2nnc(-c3ccco3)c(-c3ccco3)n2)cc1 42.8%
Oc1c(CN2CCCC2)cc(COCc2ccccc2)c2cccnc12 49.2%
N#C/C(=C\c1ccc(O)c(O)c1)C(=O)NCc1ccccc1 59.1%
CCOC(=O)C1Nc2ccc(C(F)(F)F)cc2C2C=CCC12 (centres undefined) 41.7%
COc1ccc(NS(=O)(=O)c2cc(NC(=O)CC(=O)c3ccc([N+](=O)[O-])cc3)ccc2C)cc1 45.4%
Cc1ccc(NS(=O)(=O)c2ccc(N/N=C/c3ccccc3OCC(=O)O)c([N+](=O)[O-])c2)c(C)c1 37.7%
Brc1ccccc1C1Nc2cccc3cccc(c23)N1 59.2%
CCC(C)Cn1c(O)cc2nn(-c3nc4ccccc4s3)c(=O)c-2c1C (centres undefined) 61.1%
Oc1ccc2ccccc2c1N=Nc1nccs1 44.7%
CN(C)c1ccc(N/C=C/C(=O)C(F)(F)F)cc1 38.7%
O=c1ccc2c(-c3ccccc3S(=O)(=O)O)c3ccc(O)c(O)c3oc-2c1O 37.8%
Nc1ccc(Nc2ccccc2)cc1 69%
COc1ccccc1C1=Nc2cccc3cccc(c23)N1 60.3%
COc1cccc(/C=N/Nc2ccc(S(=O)(=O)Nc3ccccc3C(=O)O)cc2[N+](=O)[O-])c1O 40.5%
Cc1ccc(/C=N/NC(=O)c2cc3ccccc3cc2O)o1 50.2%
